TbREL1 inh = TbREL1 inhibition, primary screen | P86926 | TbREL1 RNA ligation, FRET fluorescence | inhibition, % at 9.66 µM | actives 0.49% (n = 89,000) | AID 1117264;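 active = inhibition above the mean inhibition across all screened compounds plus 3 SD, cut at about 11% in these data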;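 also: 0% = plate median of test wells and 100% = NSC42067 control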
TbREL1 conf = TbREL1 inhibition, confirmation; actives 37% (n = 390); shares compounds with TbREL1 inh; AID 1117282; TbREL1 RNA ligation, FRET fluorescence; inhibition, % at 9.66 µM;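 active = mean inhibition across replicates above a set limit taken from the earlier primary screen, cut at about 11% in these data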;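 also: 0% = REL1 with substrate and DMSO and 100% = REL1 plus control inhibitor NSC42067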
An asterisk follows results filed as active. The entries come from a sample that favours hits as a whole.

Screening CC(C(N)=O)N1CC(c2ccc(Cl)cc2)CC1=O (stereo not drawn) returned TbREL1 inh 0.
Cc1cccn2c(NCC3CCCO3)c(C(C)C)nc12 (stereo not drawn) was read as TbREL1 inh -1.
`Nc1ccnn1C1CCNCC1` gave TbREL1 inh 23* and TbREL1 conf 5.
Screening COC(=O)C1=C(c2cc3ccccc3s2)C[C@@H]2CC[C@H]1N2C(=O)N1CCCCC1 returned TbREL1 inh -2.
For Cc1ccc(CN2C(=O)NC(=O)C3(Cc4c(nc5ccccn5c4=O)N4CCCCCC43)C2=O)cc1 (stereo not drawn) the results were TbREL1 inh 8.
`Nc1c(C(=O)OCC2CCCO2)c2nc3ccccc3nc2n1Cc1cccs1` (stereo not drawn) gave TbREL1 inh 4.
For N#CCCn1cc(C(=O)Nc2ccc([N+](=O)[O-])cc2)c(-c2ccccc2)n1 the results were TbREL1 inh -2.
Screening CC1(C)NC(=O)[C@H]2CCCN21 returned TbREL1 inh -1.
`Cc1cc(C)c(C(=O)CN2CCOCC2)c(C)c1` gave TbREL1 inh 6.
For CCN(CC)S(=O)(=O)c1cc(NC(=O)C(C)N2CC=C(c3ccccc3)CC2)ccc1C (stereo not drawn) the results were TbREL1 inh 0.
Screening Cc1ccc(C(O)P(=O)(Oc2ccccc2)Oc2ccccc2)cc1 (stereo not drawn) returned TbREL1 inh -1.
`O=C(CNCc1c(F)cccc1F)N1CCC2(CC1)OCCO2` gave TbREL1 inh 1.
`CCCNC(=O)N1[C@H]2CC[C@@H]1C(C(=O)OC)=C(c1cccc(OC)c1OC)C2` gave TbREL1 inh -1.
`CCOC(=O)[C@]12Cc3c(cc(OC)c(OC)c3OC)[C@H]1N(C(C)C)C(=O)c1ccccc12` gave TbREL1 inh -4.
Screening CCCCOCCCn1c(N)c(C(=O)OCCOC)c2nc3ccccc3nc21 returned TbREL1 inh 0.
For Cc1cc(Br)cn2c(CC(=O)N3CCCCC3)c(-c3ccc(F)cc3)nc12 the results were TbREL1 inh -2.
Cc1cc(O)c2c(c1)C(=O)[C@@]13C(=C2O)C(=O)[C@H]2C(O)[C@@H]1[C@H]1C(O)[C@@H]3C(=O)C3=C(O)c4c(O)cc(C)cc4C(=O)[C@@]312 (stereo partly drawn) was read as TbREL1 inh 32* and TbREL1 conf 63*.
CC1c2ccccc2-n2nncc2CN1C (stereo not drawn) was read as TbREL1 inh 2.
For COC(=O)C1=C(c2ccc(-c3ccccc3)c(F)c2)C[C@@H]2CC[C@H]1N2C(=O)N1CCCC1 the results were TbREL1 inh -3.
Brc1ccc(-[n+]2c(-c3ccccc3)cc(-c3ccccc3)cc2-c2ccccc2)cc1 was read as TbREL1 inh 12* and TbREL1 conf 4.
For COc1ccc(C(=O)C2CCCN(Cc3ccc(F)cc3F)C2)cc1F (stereo not drawn) the results were TbREL1 inh -4.
For CCC(C)NC(=O)c1c(N)n(CCCOC)c2nc3ccccc3nc12 (stereo not drawn) the results were TbREL1 inh 44* and TbREL1 conf 36*.
Cc1ccccc1CN1Cc2cnnn2-c2ccccc2C1C#N (stereo not drawn) was read as TbREL1 inh 11* and TbREL1 conf 4.
`CN1CCC(n2nccc2N)CC1` gave TbREL1 inh 1.
COc1cc(N2CCOCC2)ccc1/C=C1\C(=O)NC(=O)N(Cc2ccc3c(c2)OCO3)C1=O was read as TbREL1 inh -2.
COC(=O)C1=C(c2ccccc2)C[C@@H]2CC[C@H]1N2C(=O)NCc1cccc2ccccc12 was read as TbREL1 inh -6.
For CC(C)(C)C(=O)N1Cc2cc(-c3cccc(F)c3)ccc2-n2nncc2C1 the results were TbREL1 inh -2.
N/C(=N\N=C/c1ccc(-c2ccc(O)c(C(=O)O)c2)o1)N[N+](=O)[O-] was read as TbREL1 inh 49* and TbREL1 conf 17*.
CCCCc1ncc(CN2CCCC(C(=O)c3ccc(SC)cc3)C2)[nH]1 (stereo not drawn) was read as TbREL1 inh 1.
`COc1ccc(CCC(=O)NCCc2cnc[nH]2)cc1` gave TbREL1 inh 1.
